Results on 15 sequences are retold here after publication PMC11006913.

Test in all cases: PBM; 200 nM protein, PBS
What all share (settings): dsDNA, one strand shown

The target in test [1] is T1, NKX2-4 (Homo sapiens, UniProt Q9H2Z4 175-261, P217L).
T1 sequence: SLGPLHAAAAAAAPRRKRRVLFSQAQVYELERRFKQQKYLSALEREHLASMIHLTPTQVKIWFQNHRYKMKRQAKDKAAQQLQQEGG

Test [2] addresses T2, NKX2-4 (Homo sapiens, UniProt Q9H2Z4 175-261, T231S).
T2 sequence: T1 sequence with L43P, T57S

In test [3] the target is T3, NKX2-4 (Homo sapiens, UniProt Q9H2Z4 175-261).
T3 sequence: T1 sequence with L43P

Test [4] addresses T4, NKX2-4 (Homo sapiens, UniProt Q9H2Z4 175-261, R246Q).
T4 sequence: T1 sequence with L43P, R72Q

Where a chain is given by its changes, count along the chain named.

For the sequence CAAGCCAG, the binding signal in test [1] was 9.67 upbm affinity estimate (log intensity, higher = more binding, comparable within an allelic series); in test [2], 9.62 upbm affinity estimate (log intensity, higher = more binding, comparable within an allelic series); in test [3] it was 9.56 upbm affinity estimate (log intensity, higher = more binding, comparable within an allelic series); in test [4], 9.73 upbm affinity estimate (log intensity, higher = more binding, comparable within an allelic series).
As for ATCGTGCC, the binding signal in test [1] is 9.86 upbm affinity estimate (log intensity, higher = more binding, comparable within an allelic series); in test [2] it was 9.92 upbm affinity estimate (log intensity, higher = more binding, comparable within an allelic series); in test [3] it was 9.97 upbm affinity estimate (log intensity, higher = more binding, comparable within an allelic series); in test [4], 9.95 upbm affinity estimate (log intensity, higher = more binding, comparable within an allelic series).
With AGAGTGAG, the binding signal in test [1] was 11.5 upbm affinity estimate (log intensity, higher = more binding, comparable within an allelic series); in test [2], 11.6 upbm affinity estimate (log intensity, higher = more binding, comparable within an allelic series); in test [3], 11.4 upbm affinity estimate (log intensity, higher = more binding, comparable within an allelic series); in test [4], 11.6 upbm affinity estimate (log intensity, higher = more binding, comparable within an allelic series).
Turning to AGCTCGCG, the binding signal was 9.6 upbm affinity estimate (log intensity, higher = more binding, comparable within an allelic series) in test [1]; 9.58 upbm affinity estimate (log intensity, higher = more binding, comparable within an allelic series) in test [2]; 9.62 upbm affinity estimate (log intensity, higher = more binding, comparable within an allelic series) in test [3]; 9.63 upbm affinity estimate (log intensity, higher = more binding, comparable within an allelic series) in test [4].
For GGTCGCCA, the binding signal in test [1] is 9.68 upbm affinity estimate (log intensity, higher = more binding, comparable within an allelic series); in test [2], 9.67 upbm affinity estimate (log intensity, higher = more binding, comparable within an allelic series); in test [3], 9.7 upbm affinity estimate (log intensity, higher = more binding, comparable within an allelic series); in test [4], 9.8 upbm affinity estimate (log intensity, higher = more binding, comparable within an allelic series).
In the case of GTCAAGGA, the binding signal in test [1] is 11.7 upbm affinity estimate (log intensity, higher = more binding, comparable within an allelic series); in test [2] it was 11.9 upbm affinity estimate (log intensity, higher = more binding, comparable within an allelic series); in test [3] it was 11.6 upbm affinity estimate (log intensity, higher = more binding, comparable within an allelic series); in test [4] it was 11.6 upbm affinity estimate (log intensity, higher = more binding, comparable within an allelic series).
Take CGGGTACG: the binding signal is 9.52 upbm affinity estimate (log intensity, higher = more binding, comparable within an allelic series) in test [1]; 9.68 upbm affinity estimate (log intensity, higher = more binding, comparable within an allelic series) in test [2]; 9.69 upbm affinity estimate (log intensity, higher = more binding, comparable within an allelic series) in test [3]; 9.6 upbm affinity estimate (log intensity, higher = more binding, comparable within an allelic series) in test [4].
With ACCTGCAG, the binding signal in test [1] was 9.74 upbm affinity estimate (log intensity, higher = more binding, comparable within an allelic series); in test [2] it was 9.82 upbm affinity estimate (log intensity, higher = more binding, comparable within an allelic series); in test [3] it was 9.68 upbm affinity estimate (log intensity, higher = more binding, comparable within an allelic series); in test [4], 9.76 upbm affinity estimate (log intensity, higher = more binding, comparable within an allelic series).
Turning to CCAGTCAC, the binding signal was 9.45 upbm affinity estimate (log intensity, higher = more binding, comparable within an allelic series) in test [1]; 9.51 upbm affinity estimate (log intensity, higher = more binding, comparable within an allelic series) in test [2]; 9.45 upbm affinity estimate (log intensity, higher = more binding, comparable within an allelic series) in test [3]; 9.44 upbm affinity estimate (log intensity, higher = more binding, comparable within an allelic series) in test [4].
Regarding AGGCAGCC, the binding signal was 9.69 upbm affinity estimate (log intensity, higher = more binding, comparable within an allelic series) in test [1]; 9.68 upbm affinity estimate (log intensity, higher = more binding, comparable within an allelic series) in test [2]; 9.68 upbm affinity estimate (log intensity, higher = more binding, comparable within an allelic series) in test [3]; 9.7 upbm affinity estimate (log intensity, higher = more binding, comparable within an allelic series) in test [4].
As for CAAGAGGA, the binding signal in test [1] was 12 upbm affinity estimate (log intensity, higher = more binding, comparable within an allelic series); in test [2] it was 12.3 upbm affinity estimate (log intensity, higher = more binding, comparable within an allelic series); in test [3], 12 upbm affinity estimate (log intensity, higher = more binding, comparable within an allelic series); in test [4], 12.4 upbm affinity estimate (log intensity, higher = more binding, comparable within an allelic series).
Regarding CGGAATCA, the binding signal in test [1] was 9.89 upbm affinity estimate (log intensity, higher = more binding, comparable within an allelic series); in test [2], 9.89 upbm affinity estimate (log intensity, higher = more binding, comparable within an allelic series); in test [3] it was 9.83 upbm affinity estimate (log intensity, higher = more binding, comparable within an allelic series); in test [4], 9.94 upbm affinity estimate (log intensity, higher = more binding, comparable within an allelic series).
Consider CAACCGTC, for which the binding signal in test [1] is 9.81 upbm affinity estimate (log intensity, higher = more binding, comparable within an allelic series); in test [2], 9.78 upbm affinity estimate (log intensity, higher = more binding, comparable within an allelic series); in test [3] it was 9.8 upbm affinity estimate (log intensity, higher = more binding, comparable within an allelic series); in test [4], 9.85 upbm affinity estimate (log intensity, higher = more binding, comparable within an allelic series).
As to GATCGGCC, the binding signal is 9.8 upbm affinity estimate (log intensity, higher = more binding, comparable within an allelic series) in test [1]; 9.89 upbm affinity estimate (log intensity, higher = more binding, comparable within an allelic series) in test [2]; 9.87 upbm affinity estimate (log intensity, higher = more binding, comparable within an allelic series) in test [3]; 9.9 upbm affinity estimate (log intensity, higher = more binding, comparable within an allelic series) in test [4].
As for GCCCTTAA, the binding signal is 12 upbm affinity estimate (log intensity, higher = more binding, comparable within an allelic series) in test [1]; 12.3 upbm affinity estimate (log intensity, higher = more binding, comparable within an allelic series) in test [2]; 12 upbm affinity estimate (log intensity, higher = more binding, comparable within an allelic series) in test [3]; 12.2 upbm affinity estimate (log intensity, higher = more binding, comparable within an allelic series) in test [4].
